Assay outcomes deposited in PubChem by Broad Institute.
The list is not random: actives were taken first. Their share in the collection is about 6.7%.
Pf Dd2 inh = inhibitors of Plasmodium falciparum Dd2 growth; P. falciparum Dd2 growth, SYBR Green, 72 h; stronger effect = lower value; activity change, % at 10 µM; 94,000 tested, 2.3% active; AID 1159554; in the data active = activity change below about -80%; inconclusive = no clear call, values can overlap the other calls
C diff growth = inhibitors of Clostridium difficile growth | 86,000 tested, 0.25% active | Clostridium difficile clinical isolate growth, OD600, 24 h; stronger effect = lower value | AID 1259249 | growth activity, negative = inhibition, % at 16 µg/mL (by protocol);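 active = mean growth activity at or below -80% and every replicate also at or below -80%; inconclusive = mean at or below -80% but some replicate above -80%; inactive = mean growth activity above -80%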
T cruzi growth-1 = blocks T. cruzi growth in NIH3T3 culture | inhibition, % at 8.34 µM | AID 624255 | T. cruzi beta-gal in NIH3T3, GalScreen luminescence, 90 h | 77,000 tested, 5.9% active;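 active = mean inhibition above about 93%, with at least 55% of replicates each passing it, limit read from the data, passing the limit was not always enough; inconclusive = only one of those two conditions holds; inactive = neither condition holds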
T cruzi growth-2 = inhibitors of T. cruzi proliferation; shares compounds with T cruzi growth-1; T. cruzi beta-gal in NIH3T3, GalScreen luminescence, 90 h; inhibition, % at 8.35 µM; 5,600 tested, 72% active; AID 651739;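 active = mean replicate inhibition above about 95% and at least 55% of replicates individually reaching it, limit read from the data; inconclusive = only one of the two criteria is met; inactive = neither criterion is met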
T cruzi growth-3 = inhibitors of T. cruzi proliferation | shares compounds with T cruzi growth-1 | T. cruzi beta-gal in NIH3T3, GalScreen luminescence, 90 h | inhibition, % at 2.09 µM | 5,600 tested, 21% active;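 active = mean inhibition above about 95%, with at least 55% of replicates also reaching it, limit read from the data; inconclusive = meets just one of the two conditions; inactive = meets neither condition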
NIH3T3 tox = NIH/3T3 (mouse) viability loss | 5,600 tested, 14% active | cytotoxicity (signal decrease), % at 8.35 µM | shares compounds with T cruzi growth-1 | NIH/3T3 viability, CellTiter-Glo ATP luminescence, 90 h | AID 651742;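 active = mean signal decrease across replicates above about 35% based on untreated-well scatter, with enough replicates individually passing, limit read from the data; inconclusive = no rule stated though some were filed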
3T3 cytotox 2 = kills mouse NIH/3T3 fibroblasts. NIH/3T3 viability, CellTiter-Glo ATP luminescence, 90 h. AID 651744. shares compounds with T cruzi growth-1. inhibition, % at 24.9 µM. 5,600 tested, 56% active;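 active = mean loss of cell viability signal at or above a set limit, and enough replicates individually reaching it; inconclusive = meets only the mean limit or only the replicate share; inactive = meets neither condition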
Of the large screens only hits and unclear results are named; the others gave an inactive call (follow-up assays come after a bar, where shown).

O=C(c1ccc(F)cc1)N1CCCCN2[C@H](CO)[C@@H](c3ccc(C#CC4(O)CCCC4)cc3)[C@@H]2C1	none
Cc1ccc(-c2ccc([C@H]3[C@@H](CO)N4C(=O)CN(C(=O)Nc5cccc(F)c5)C[C@@H]34)cc2)cc1	none (no result: T cruzi growth-1)
O=C(C[C@H]1C[C@@H]2c3cc(NC(=O)CC4CC4)ccc3O[C@@H]2[C@H](CO)O1)NCc1cccc(F)c1	none
O=C(C[C@H]1CC[C@H]2[C@@H](COC[C@@H](O)CN2S(=O)(=O)c2ccccc2)O1)N[C@H]1CCN(Cc2ccccc2)C1	none
C[C@H]1CN([C@@H](C)CO)C(=O)Cc2cc(NC(=O)Nc3cccc4ccccc34)ccc2O[C@H]1CN(C)Cc1ccc(-c2ccccc2)cc1	none
COCC(=O)Nc1ccc2c(c1)[C@H]1C[C@H](CC(=O)N[C@H](C)c3ccccc3)O[C@@H](CO)[C@H]1O2	none
C[C@H]1CN([C@@H](C)CO)C(=O)c2cc(NC(=O)C3CCCCC3)ccc2O[C@H]1CN(C)Cc1ccc(-c2ccccc2)cc1	none (no result: C diff growth)
C[C@H]1CN([C@@H](C)CO)C(=O)c2cc(-c3ccccc3F)cnc2O[C@@H]1CN(C)C(=O)C1CC1	none (no result: C diff growth)
N#Cc1cccc(-c2ccc3c(c2)[C@@H]2[C@@H](CCN2C(=O)c2ccncc2)[C@@H](CO)N3)c1	T cruzi growth-1 103.2 | T cruzi growth-2 97.4 | T cruzi growth-3 inactive | NIH3T3 tox inactive | 3T3 cytotox 2 inactive
Cc1ccc(S(=O)(=O)Nc2ccc3c(c2)CC(=O)N([C@H](C)CO)C[C@@H](C)[C@H](CN(C)Cc2ccc4c(c2)OCO4)O3)cc1	T cruzi growth-1 104 | T cruzi growth-2 106 | T cruzi growth-3 inactive | NIH3T3 tox inactive | 3T3 cytotox 2 25
COc1cccc(S(=O)(=O)N(C)C[C@@H]2Oc3ncc(C#Cc4ccc(C(F)(F)F)cc4)cc3C(=O)N([C@H](C)CO)C[C@@H]2C)c1	T cruzi growth-1 103 | T cruzi growth-2 96 | T cruzi growth-3 113 | NIH3T3 tox inactive | 3T3 cytotox 2 31
C[C@@H]1CN([C@@H](C)CO)C(=O)c2cc(NC(=O)Nc3ccccc3)ccc2O[C@@H](C)CCCCO[C@H]1CN(C)C(=O)Cc1ccccc1	none (no result: C diff growth)
CCC(=O)N1CC[C@@H]2[C@H](CO)Nc3ccc(-c4ccc(C(=O)N(C)C)cc4)cc3[C@@H]21	T cruzi growth-1 107.9 | T cruzi growth-2 101.0 | T cruzi growth-3 inactive | NIH3T3 tox inactive | 3T3 cytotox 2 inactive
COc1ccc(NC(=O)Nc2ccc3c(c2)C(=O)N([C@H](C)CO)C[C@H](C)[C@@H](CN(C)S(=O)(=O)c2ccc(Cl)cc2)OCCCC[C@@H](C)O3)cc1	none
CN1c2ccc(-c3ccccc3)cc2[C@H]2[C@H](CCN2C(=O)c2ccncc2)[C@H]1CO	T cruzi growth-1 103 | T cruzi growth-2 107 | T cruzi growth-3 inactive | NIH3T3 tox inactive | 3T3 cytotox 2 inactive
C[C@@H]1CN([C@@H](C)CO)C(=O)c2cc(NS(=O)(=O)c3ccc(Cl)cc3)ccc2O[C@@H](C)CCCCO[C@@H]1CN(C)Cc1ccc(C(F)(F)F)cc1	T cruzi growth-1 96 | T cruzi growth-2 inactive | T cruzi growth-3 116 | NIH3T3 tox inactive | 3T3 cytotox 2 93
N#C[C@H]1[C@H](c2ccc(-c3ccccc3)cc2)[C@H](CO)N1C(=O)Cc1ccccc1	none
COc1ccc(NC(=O)Nc2ccc3c(c2)C(=O)N([C@@H](C)CO)C[C@H](C)[C@@H](CN(C)S(=O)(=O)c2ccc(Cl)cc2)OCCCC[C@H](C)O3)cc1	T cruzi growth-1 113.4 | T cruzi growth-2 105.2 | T cruzi growth-3 95.7 | NIH3T3 tox inactive | 3T3 cytotox 2 inactive
CN1CCN(C(=O)C2=C[C@H](c3ccc(Br)cc3)C[C@H](OCc3ccc(CO)cc3)O2)CC1	none (no result: Pf Dd2 inh, T cruzi growth-1)
C[C@@H]1CN([C@H](C)CO)C(=O)c2cc(NC(=O)Nc3ccc(F)cc3)ccc2O[C@@H](C)CCCCO[C@H]1CN(C)C(=O)Nc1ccccc1	none (no result: C diff growth)
C[C@H](CO)N1C[C@H](C)[C@@H](CN(C)Cc2ccccn2)Oc2ncc(C3=CCCCC3)cc2C1=O	none (no result: T cruzi growth-1)
C[C@H](NC(=O)[C@H]1[C@H](CO)[C@H]2Cn3c(cccc3=O)[C@H]2N1CC1CCCCC1)c1ccccc1	none (no result: T cruzi growth-1)
Cc1cccc(CN(C)C[C@@H]2Oc3ncc(-c4cccc(C(F)(F)F)c4)cc3C(=O)N([C@H](C)CO)C[C@@H]2C)c1	none
C[C@H](CO)N1C[C@H](C)[C@@H](CN(C)C(=O)C2CCOCC2)Oc2cc(C3=CCCC3)ccc2S1(=O)=O	T cruzi growth-1 inconclusive | T cruzi growth-2 inactive | T cruzi growth-3 inactive | NIH3T3 tox inactive | 3T3 cytotox 2 29
COc1cccc(-c2ccc([C@@H]3[C@H](CO)N4CCCCN(Cc5cncnc5)C[C@@H]34)cc2)c1	none
COc1ccc(S(=O)(=O)N(C)C[C@H]2Oc3cc(C#CC4CC4)ccc3S(=O)(=O)N([C@H](C)CO)C[C@H]2C)cc1	T cruzi growth-1 107 | T cruzi growth-2 108 | T cruzi growth-3 inactive | NIH3T3 tox inactive | 3T3 cytotox 2 59
CC(C)CC#Cc1ccc2c(c1)O[C@@H](CN(C)C(=O)c1cccc(F)c1)[C@@H](C)CN([C@@H](C)CO)S2(=O)=O	T cruzi growth-1 101.7 | T cruzi growth-2 105.3 | T cruzi growth-3 104.6 | NIH3T3 tox inactive | 3T3 cytotox 2 104.1
O=C(C[C@H]1C[C@@H]2c3cc(NC(=O)Nc4ccccc4)ccc3O[C@@H]2[C@@H](CO)O1)NCc1cccc(F)c1	none
CN(C)C(=O)[C@H]1[C@H](CO)[C@H]2Cn3c(cccc3=O)[C@@H]1N2C(=O)c1ccc(F)cc1	T cruzi growth-1 185 (no result: Pf Dd2 inh) | T cruzi growth-2 inactive | T cruzi growth-3 inactive | NIH3T3 tox inactive | 3T3 cytotox 2 inactive
Cc1ccc(S(=O)(=O)N(C)C[C@@H]2Oc3ccc(NC(=O)NC(C)C)cc3CC(=O)N([C@@H](C)CO)C[C@@H]2C)cc1	none
COc1ccc(NC(=O)Nc2ccc3c(c2)[C@H]2C[C@H](CC(=O)N(C)C)O[C@@H](CO)[C@H]2O3)cc1	none
COc1ccc(S(=O)(=O)Nc2ccc3c(c2)C(=O)N([C@H](C)CO)C[C@@H](C)[C@H](CN(C)S(=O)(=O)c2cccs2)O3)cc1	none
C[C@H](CO)N1C[C@H](C)[C@@H](CN(C)C)OCCCC[C@H](C)Oc2ccc(NC(=O)Nc3ccc(F)cc3)cc2C1=O	none
